From publication PMC8384837, “Expanding the binding specificity for RNA recognition by a PUF domain”

How the values were obtained:
Assay in all cases: yeast three-hybrid, YBZ-1, SC-Leu-His + 0.5 mM 3-AT, 4 days
Details in all cases: tags: N-Gal4 AD-HA kept; label: inside an RPR1-promoter hybrid RNA with tandem MS2 sites; ssRNA
PUM1 PUF domain R4-EWD = PUM1 PUF domain R4-EWD (Homo sapiens, UniProt Q14671 828-1176, N971E;H972W;Q975D)
Summary of the method: (§1)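 Sequencing with Illumina followed PCR amplification of the repeat regions from transformants grown four days on SC-Leu (input) or SC-Leu-His + 0.5 mM 3-AT (selection). The transformants were strain YBZ-1 with a LexA–MS2 coat fusion and a HIS3 reporter, carrying Pumilio-1 PUF domain libraries and matching RNA elements. The interaction score is the log change in variant frequency from input to selection, computed in log2 with a pseudocount of 1 for absent variants.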

PUM1 PUF domain R8-LYR = PUM1 PUF domain R8-LYR (Homo sapiens, UniProt Q14671 828-1176, N1122L;Q1126R)
Summary of the method: as §1

PUM1 PUF domain R8-TWR = PUM1 PUF domain R8-TWR (Homo sapiens, UniProt Q14671 828-1176, N1122T;Y1123W;Q1126R)
Summary of the method: as §1

PUM1 PUF domain R2-IVF = PUM1 PUF domain R2-IVF (Homo sapiens, UniProt Q14671 828-1176, N899I;Y900V;Q903F)
Summary of the method: as §1

PUM1 PUF domain R5-RFR = PUM1 PUF domain R5-RFR (Homo sapiens, UniProt Q14671 828-1176, C1007R;R1008F;Q1011R)
Summary of the method: as §1

PUM1 PUF domain R5-QNR = PUM1 PUF domain R5-QNR (Homo sapiens, UniProt Q14671 828-1176, C1007Q;R1008N;Q1011R)
Summary of the method: as §1

PUM1 PUF domain R5-PYF = PUM1 PUF domain R5-PYF (Homo sapiens, UniProt Q14671 828-1176, C1007P;R1008Y;Q1011F)
Summary of the method: as §1

PUM1 PUF domain R5-RKE = PUM1 PUF domain R5-RKE (Homo sapiens, UniProt Q14671 828-1176, C1007R;R1008K;Q1011E)
Summary of the method: as §1

PUM1 PUF domain R1-YYR = PUM1 PUF domain R1-YYR (Homo sapiens, UniProt Q14671 828-1176, S863Y;R864Y;Q867R)
Summary of the method: as §1

PUM1 PUF domain R6-HFS = molecular target: T1, PUM1 PUF domain R6-HFS (Homo sapiens, UniProt Q14671 828-1176, N1043H;Y1044F;Q1047S)
T1 sequence: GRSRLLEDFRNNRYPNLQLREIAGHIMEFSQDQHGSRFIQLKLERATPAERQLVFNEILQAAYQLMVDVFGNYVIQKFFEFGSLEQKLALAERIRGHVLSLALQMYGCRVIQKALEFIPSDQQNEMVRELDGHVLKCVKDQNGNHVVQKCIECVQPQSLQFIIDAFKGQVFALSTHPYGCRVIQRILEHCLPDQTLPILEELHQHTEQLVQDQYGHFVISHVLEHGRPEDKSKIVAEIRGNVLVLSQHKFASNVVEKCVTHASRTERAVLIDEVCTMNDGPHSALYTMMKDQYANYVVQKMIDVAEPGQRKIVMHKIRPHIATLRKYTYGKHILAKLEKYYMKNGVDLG
Summary of the method: as §1

PUM1 PUF domain R8-RFM = PUM1 PUF domain R8-RFM (Homo sapiens, UniProt Q14671 828-1176, N1122R;Y1123F;Q1126M)
Summary of the method: as §1

PUM1 PUF domain R3-GRH = PUM1 PUF domain R3-GRH (Homo sapiens, UniProt Q14671 828-1176, C935G;Q939H)
Summary of the method: as §1

PUM1 PUF domain R4-RMG = PUM1 PUF domain R4-RMG (Homo sapiens, UniProt Q14671 828-1176, N971R;H972M;Q975G)
Summary of the method: as §1

PUM1 PUF domain R4-WSW = PUM1 PUF domain R4-WSW (Homo sapiens, UniProt Q14671 828-1176, N971W;H972S;Q975W)
Summary of the method: as §1

PUM1 PUF domain R3-SRA = PUM1 PUF domain R3-SRA (Homo sapiens, UniProt Q14671 828-1176, C935S;Q939A)
Summary of the method: as §1

PUM1 PUF domain R3-VRM = PUM1 PUF domain R3-VRM (Homo sapiens, UniProt Q14671 828-1176, C935V;Q939M)
Summary of the method: as §1

PUM1 PUF domain R3-MRI = PUM1 PUF domain R3-MRI (Homo sapiens, UniProt Q14671 828-1176, C935M;Q939I)
Summary of the method: as §1

PUM1 PUF domain R4-QHR = PUM1 PUF domain R4-QHR (Homo sapiens, UniProt Q14671 828-1176, N971Q;Q975R)
Summary of the method: as §1

PUM1 PUF domain R1-NWV = PUM1 PUF domain R1-NWV (Homo sapiens, UniProt Q14671 828-1176, S863N;R864W;Q867V)
Summary of the method: as §1

PUM1 PUF domain R5-SDE = PUM1 PUF domain R5-SDE (Homo sapiens, UniProt Q14671 828-1176, C1007S;R1008D;Q1011E)
Summary of the method: as §1

Sequence of PUM1 PUF domain R5-RFR (Q14671 828-1176 C1007R/R1008F/Q1011R): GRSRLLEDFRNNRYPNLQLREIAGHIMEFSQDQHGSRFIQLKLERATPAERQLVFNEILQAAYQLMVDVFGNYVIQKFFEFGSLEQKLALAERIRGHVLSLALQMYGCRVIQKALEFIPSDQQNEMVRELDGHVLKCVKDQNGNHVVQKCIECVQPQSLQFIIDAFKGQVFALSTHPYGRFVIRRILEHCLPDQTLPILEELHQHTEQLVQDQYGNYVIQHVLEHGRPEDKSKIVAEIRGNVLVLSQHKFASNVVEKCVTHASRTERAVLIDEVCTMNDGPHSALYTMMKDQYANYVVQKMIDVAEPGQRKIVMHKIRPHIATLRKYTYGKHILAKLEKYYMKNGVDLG
Sequence of PUM1 PUF domain R1-YYR (Q14671 828-1176 S863Y/R864Y/Q867R): as the sequence (Q14671 828-1176 C1007R/R1008F/Q1011R) above, with S36Y, R37Y, Q40R, R180C, F181R, R184Q counted along it

“GGCUAGAACUAGUGGAUCCCCCGGCGCCCGGCGGCUCGAGCCCGGGUAAGUGUAGAUAGUCUGCAUGCCGCCGGGCGCCAUGCCUGCAGGUCGACUCUAGAAAACAUG” was tested, and the binding signal (PUM1 PUF domain R4-EWD) was 4.33 log2 enrichment (interaction score).

With “GGCUAGAACUAGUGGAUCCCCCGGCGCCCGGCGGCUCGAGCCCGGGUAAGCGUAAAUAGUCUGCAUGCCGCCGGGCGCCAUGCCUGCAGGUCGACUCUAGAAAACAUG” the binding signal (PUM1 PUF domain R8-LYR) was 5.06 log2 enrichment (interaction score) and the binding signal (PUM1 PUF domain R8-TWR) was 5.17 log2 enrichment (interaction score).

With “GGCUAGAACUAGUGGAUCCCCCGGCGCCCGGCGGCUCGAGCCCGGGUAAGUGUAAAGAGUCUGCAUGCCGCCGGGCGCCAUGCCUGCAGGUCGACUCUAGAAAACAUG” the binding signal (PUM1 PUF domain R2-IVF) was 4.01 log2 enrichment (interaction score).

“GGCUAGAACUAGUGGAUCCCCCGGCGCCCGGCGGCUCGAGCCCGGGUAAGUGUUAAUAGUCUGCAUGCCGCCGGGCGCCAUGCCUGCAGGUCGACUCUAGAAAACAUG” was tested, and the binding signal (PUM1 PUF domain R5-RFR) was 3.92 log2 enrichment (interaction score), the binding signal (PUM1 PUF domain R5-QNR) was 2.93 log2 enrichment (interaction score) and the binding signal (PUM1 PUF domain R5-PYF) was 2.41 log2 enrichment (interaction score). For the same sequence, the binding signal (PUM1 PUF domain R5-RKE) was 3.74 log2 enrichment (interaction score).

“GGCUAGAACUAGUGGAUCCCCCGGCGCCCGGCGGCUCGAGCCCGGGUAAGUGUCAAUAGUCUGCAUGCCGCCGGGCGCCAUGCCUGCAGGUCGACUCUAGAAAACAUG” was tested, and the binding signal (PUM1 PUF domain R5-RFR) was 5.35 log2 enrichment (interaction score) and the binding signal (PUM1 PUF domain R5-RKE) was 3.39 log2 enrichment (interaction score).

In the case of “GGCUAGAACUAGUGGAUCCCCCGGCGCCCGGCGGCUCGAGCCCGGGUAAGUGUAAAUCGUCUGCAUGCCGCCGGGCGCCAUGCCUGCAGGUCGACUCUAGAAAACAUG”, the binding signal (PUM1 PUF domain R1-YYR) is reported as 2.79 log2 enrichment (interaction score).

“GGCUAGAACUAGUGGAUCCCCCGGCGCCCGGCGGCUCGAGCCCGGGUAAGUGUAAAUAGUCUGCAUGCCGCCGGGCGCCAUGCCUGCAGGUCGACUCUAGAAAACAUG” was tested, and the binding signal (PUM1 PUF domain R5-RFR) was 2.72 log2 enrichment (interaction score), the binding signal (PUM1 PUF domain R1-YYR) was 3.43 log2 enrichment (interaction score) and the binding signal (PUM1 PUF domain R6-HFS) was 4.79 log2 enrichment (interaction score). For the same sequence, the binding signal (PUM1 PUF domain R8-RFM) was 4.37 log2 enrichment (interaction score), the binding signal (PUM1 PUF domain R8-LYR) was 4.3 log2 enrichment (interaction score) and the binding signal (PUM1 PUF domain R3-GRH) was 4.23 log2 enrichment (interaction score). For the same sequence, the binding signal (PUM1 PUF domain R4-RMG) was 2.77 log2 enrichment (interaction score), the binding signal (PUM1 PUF domain R4-WSW) was 4.02 log2 enrichment (interaction score) and the binding signal (PUM1 PUF domain R3-SRA) was 3.83 log2 enrichment (interaction score). For the same sequence, the binding signal (PUM1 PUF domain R3-VRM) was 3.67 log2 enrichment (interaction score) and the binding signal (PUM1 PUF domain R8-TWR) was 4.94 log2 enrichment (interaction score).

With “GGCUAGAACUAGUGGAUCCCCCGGCGCCCGGCGGCUCGAGCCCGGGUAAGUGUAAGUAGUCUGCAUGCCGCCGGGCGCCAUGCCUGCAGGUCGACUCUAGAAAACAUG” the binding signal (PUM1 PUF domain R3-SRA) was 3.65 log2 enrichment (interaction score), the binding signal (PUM1 PUF domain R3-VRM) was 1.15 log2 enrichment (interaction score) and the binding signal (PUM1 PUF domain R3-MRI) was 5.12 log2 enrichment (interaction score).

With “GGCUAGAACUAGUGGAUCCCCCGGCGCCCGGCGGCUCGAGCCCGGGUAAGUGUACAUAGUCUGCAUGCCGCCGGGCGCCAUGCCUGCAGGUCGACUCUAGAAAACAUG” the binding signal (PUM1 PUF domain R4-QHR) was 2.26 log2 enrichment (interaction score) and the binding signal (PUM1 PUF domain R4-WSW) was 2.13 log2 enrichment (interaction score).

With “GGCUAGAACUAGUGGAUCCCCCGGCGCCCGGCGGCUCGAGCCCGGGUAAGUGUAAUUAGUCUGCAUGCCGCCGGGCGCCAUGCCUGCAGGUCGACUCUAGAAAACAUG” the binding signal (PUM1 PUF domain R3-SRA) was 0.68 log2 enrichment (interaction score), the binding signal (PUM1 PUF domain R3-VRM) was 1.73 log2 enrichment (interaction score) and the binding signal (PUM1 PUF domain R3-MRI) was 1.25 log2 enrichment (interaction score).

For “GGCUAGAACUAGUGGAUCCCCCGGCGCCCGGCGGCUCGAGCCCGGGUAAGUGUAUAUAGUCUGCAUGCCGCCGGGCGCCAUGCCUGCAGGUCGACUCUAGAAAACAUG”, the binding signal (PUM1 PUF domain R4-WSW) was 3.38 log2 enrichment (interaction score).

For “GGCUAGAACUAGUGGAUCCCCCGGCGCCCGGCGGCUCGAGCCCGGGUAAGUGUAAAUUGUCUGCAUGCCGCCGGGCGCCAUGCCUGCAGGUCGACUCUAGAAAACAUG”, the binding signal (PUM1 PUF domain R1-NWV) was 4.33 log2 enrichment (interaction score) and the binding signal (PUM1 PUF domain R1-YYR) was 7.65 log2 enrichment (interaction score).

In the case of “GGCUAGAACUAGUGGAUCCCCCGGCGCCCGGCGGCUCGAGCCCGGGUAAGUGUGAAUAGUCUGCAUGCCGCCGGGCGCCAUGCCUGCAGGUCGACUCUAGAAAACAUG”, the binding signal (PUM1 PUF domain R5-RFR) is reported as 2.74 log2 enrichment (interaction score) and the binding signal (PUM1 PUF domain R5-SDE) is reported as 2.31 log2 enrichment (interaction score).
